Assay outcomes as filed in PubChem.
In the library only some 7.4% were active in any assay of this set; here they are far more common.
SMN2 splice up = SMN2 splice variant enhancement | 210,000 compounds, 2.8% hits | HEK293 SMN2-luciferase splicing reporter, luminescence, 30-36 h | Potency, µM (series often up to 46.1 µM), for inactives: at the highest dose activity change, positive = activation, most hits filed as activators; also: % of control where 0% means no effect; nearly all actives have a fitted effect of over 55% in size
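qHTS luciferase splicing reporter: luminescence rises when SMN2 exon 7 is included in transfected HEK293 cells. Compound exposure lasted 30-36 h at 37C, with 4.5 mM final sodium butyrate as control, followed by a ONE-Glo read.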
p53 reactivator = re-activators of mutant p53; H1299 p53-A138V BP100-luciferase reporter, luminescence, 24 h; Potency, µM (top dose mostly 92.2 µM), inactives show at the top dose activity change, positive = activation, usual class: activators; 320,000 compounds, 0.063% hits; AID 504706; also: % of control where 0% means no effect; nearly all actives have a fitted effect of over 45% in size
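H1299 (p53-null), stable ts p53-A138V + BP100-Luc; 1000 cells/well, Opti-MEM/10% FBS; cpd 4 pt, 1:5; 24 h, 37 deg C, 5% CO2; detection reagent 10 min RT; luminescence.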
NPC1 promoter act = NPC1 promoter activation | Potency, µM (titrated, usually from 9.22 µM), inactives show at the highest dose activation, usual class: activators | AID 485313 | Huh7 NPC1 promoter luciferase reporter, 24 h | 320,000 compounds, 2.4% hits; also: % of control where 0% means no effect; nearly all actives have a fitted effect of over 60% in size
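Compounds in DMSO were transferred onto Huh7 NPC1-luciferase reporter cells pre-incubated 2 h; after 24 h at 37 °C, Amplite reagent was dispensed and luminescence recorded 10 min later.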
ELG1 genotoxic = induces genotoxicity in HEK293T cells with luciferase-tagged ELG1 | HEK293T ELG1-luciferase reporter, luminescence, 16 h | 330,000 compounds, 1.3% hits | Potency, µM (doses to about 46 µM), for inactives: top-dose activity change, positive = activation, usual class: activators | AID 504466; also: % of control where 0% means no effect; nearly all actives have a fitted effect of over 60% in size
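After overnight (16 hr) compound treatment at 37 °C, ELG1-luciferase HEK293T cells were lysed with ONE-Glo; luminescence quantified 30 min later at room temperature.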
Rab9 prom act = activators of Rab9 promoter; 320,000 compounds, 2.8% hits; Potency, µM (doses to about 9.22 µM), for the others: at the top dose activation, negative = inhibition, most hits filed as activators; Huh7 Rab9 promoter-luciferase reporter, luminescence, 24 h; also: % of control where 0% means no effect; nearly all actives have a fitted effect of over 60% in size
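Luminescence read-out: Huh7 cells stably expressing Rab9-luciferase, treated 24 h with compound at 37 °C, then lysed with luciferase reagent for 10 min at ambient before reading.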
FLuc counter = counter-screen for miR-21 project: firefly luciferase inhibitors or activators; purified FLuc, Km substrates, luminescence inhibition; Potency, µM (top dose mostly 57.5 µM), inactives show at the highest dose activity change, negative = inhibition, most hits filed as inhibitors; 360,000 compounds, 6.9% hits;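 also: plate controls were vehicle for no effect and reference inhibitor for full effect; nearly all actives have a fitted effect of over 55% in size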
Target sequence (P08659 whole entry, looked up): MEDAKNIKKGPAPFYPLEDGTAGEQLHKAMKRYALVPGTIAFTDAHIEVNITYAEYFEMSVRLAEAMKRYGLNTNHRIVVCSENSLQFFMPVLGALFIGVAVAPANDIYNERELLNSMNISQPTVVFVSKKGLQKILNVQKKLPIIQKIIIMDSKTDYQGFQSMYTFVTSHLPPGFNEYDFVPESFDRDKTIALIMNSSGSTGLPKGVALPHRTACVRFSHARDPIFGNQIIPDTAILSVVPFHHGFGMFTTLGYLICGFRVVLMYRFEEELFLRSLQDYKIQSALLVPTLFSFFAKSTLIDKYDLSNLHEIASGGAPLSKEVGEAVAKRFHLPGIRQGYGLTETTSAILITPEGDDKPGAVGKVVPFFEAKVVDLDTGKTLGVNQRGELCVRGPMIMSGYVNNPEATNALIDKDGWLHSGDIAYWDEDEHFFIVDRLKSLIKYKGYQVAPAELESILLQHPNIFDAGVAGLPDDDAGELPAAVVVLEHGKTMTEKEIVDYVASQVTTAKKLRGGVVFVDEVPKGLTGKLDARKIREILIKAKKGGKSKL
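Biochemical qHTS of compounds, final roughly 60 µM downward over six points, against 10 nM purified firefly luciferase using Km concentrations of substrates (10 uM D-luciferin, 10 uM ATP) in Tris acetate pH 7.5 buffer; luminescence output.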
An asterisk follows results filed as active; ? = inconclusive; nt = no result shown; [ ] = another dose, or the depositor's remark. Calls follow the shape of the dose curve; as a rule, active = well fitted curve in the direction sought with a large enough effect; inconclusive = small, poorly fitted or top-dose-only effect, or another doubt; inactive = no such curve, though single readings can be large; an effect the other way counts as inactive or inconclusive. Potency is read from the fitted curve at half-maximal effect.

SMILES	SMN2 splice up	p53 reactivator	NPC1 promoter act	ELG1 genotoxic	Rab9 prom act	FLuc counter
Cc1nc2nc(-c3ccc(Cl)cc3)[nH]n2c(=O)c1C	?	?	2.51µM*	?	2.24µM*	6.01µM*
Cc1cccc(NC(=S)NNC(=O)c2ccccc2Br)c1	12.6µM*	?	21.6%	9.5%	3.16µM*	?
O=C(CSc1nc2c([nH]c3ccccc32)c(=O)n1-c1ccccc1)c1ccc(Cl)cc1	nt	nt	nt	nt	nt	-1.3%
CC(=O)c1cnc2cc(C)nn2c1C	-9.8%	8.1%	-4.6%	1.0%	3.5%	-2.0%
Cc1cc(/C=N/Nc2ccc([N+](=O)[O-])cn2)c(C)n1-c1ccccc1	?	14.4%	?	?	3.55µM*	?
Cc1ccc(C)c(CN2CCC(n3nccc3NC(=O)CCCc3ccccc3)CC2)c1	nt	?	-0.9%	-11.7%	7.5%	1.4%
CCOc1ccc2cc(C3CC(c4ccco4)=NN3S(C)(=O)=O)c(Cl)nc2c1 (centres undefined)	nt	-6.3%	-3.0%	-5.2%	-2.6%	-8.8%
COc1ccc(C(=O)CCC(=O)O)cc1	-14.5%	-2.5%	0.5%	6.3%	-7.6%	3.5%
Nc1ccc2nc(COc3ccccc3)[nH]c2c1	nt	nt	1.4%	7.2%	14.6%	?
COc1cc(/C=N/N=C(/N)c2nonc2N)cc(Br)c1OCc1ccccc1C	-23.2%	7.0%	1.0%	2.2%	-5.6%	-1.5%
O=C(COc1ccc2oc(-c3ccco3)cc(=O)c2c1)N1CCCCC1	3.0%	-2.2%	3.1%	-0.8%	3.5%	16.9µM*
COc1ccc(CNC(=O)CN2C(=O)CSc3ccc(S(=O)(=O)N4CCC(C)CC4)cc32)cc1	nt	nt	nt	nt	nt	-15.0%
COc1ccc(C(=O)CSc2ccccc2C(=O)O)cc1	11.2µM*	16.3%	2.24µM*	18.6%	?	9.53µM*
Cc1[nH]c2ccccc2c1/C=N/NC(=O)c1ccc(N)cc1	nt	1.6%	-5.4%	6.5%	0.7%	12µM*
O=C(Nc1sc2c(c1C(=O)O)CCCC2)c1cccc(Cl)c1	nt	?	?	-2.5%	?	23.9µM*
[O-][N+](CCO)(CCO)c1ncnc2nc[nH]c12	-5.0%[9.22 µM]	nt	nt	nt	nt	nt
CCCc1nn2c(=O)cc(COC(=O)c3ccc4c(c3)OCO4)nc2s1	nt	nt	nt	nt	nt	-9.0%
CCc1ccc(Oc2cc(C)nc(N)n2)cc1	10µM*	?	3.16µM*	?	3.16µM*	4.26µM*
O=C(COC(=O)c1ccccc1F)c1ccc(-n2nncc2-c2ccco2)cc1	-0.4%	10.6%	6.6%	2.4%	-3.9%	12µM*
COc1cc(N/N=C/c2ccc(N(C)C)cc2)ncn1	2.24µM*	-1.3%	1.26µM*	1.16µM*	?	0.849µM*
CC(=O)Nc1ccc(-c2cn3ccsc3n2)cc1	10µM*	?	1.58µM*	5.8µM*	1.41µM*	12µM*
CCC1=C2CC[C@H]3C(=O)N(C)C(=O)[C@H]3[C@H]2[C@@]2(C)C(=O)N(CC(=O)OC)C(=O)N2C1=O	-1.3%	nt	nt	nt	nt	nt
Cc1cc(=O)[nH]c2nnc(-c3ccc(Cl)cc3)n12	nt	23.8%	2.82µM*	?	?	3.38µM*
COc1ccc2ccccc2c1/C=N/NC(=O)c1cccc(Br)c1	22.4%	-12.7%	-1.5%	-7.0%	-2.5%	-3.6%
Cc1cccc2sc(N(Cc3cccnc3)C(=O)C3CCCCC3)nc12	nt	nt	nt	nt	nt	0.6%
SMILES	SMN2 splice up	p53 reactivator	NPC1 promoter act	ELG1 genotoxic	Rab9 prom act	FLuc counter
Cc1ccc(C(=O)N2CCC(C(=O)c3c(C)cc(C)cc3C)CC2)cc1	nt	0.5%	-2.4%	0.3%	-0.1%	2.3%
COc1ccccc1CNC(=O)C(NS(=O)(=O)c1ccc2c(c1)CCN2C(C)=O)C(C)C (centres undefined)	3.1%	nt	nt	nt	nt	-3.3%
CCn1c(NCc2ccc(N(C)C)cc2)nc2ccccc21	27.4%	?	16.5%	?	13.7%	13.5µM*
COCC1CCN(C(=O)c2cc(COc3ccc4c(c3)CCCC4)on2)C1 (centres undefined)	nt	1.4%	-2.5%	0.8%	-0.2%	-9.7%
O=C1CCC(=O)N1c1ccc(-c2nc3ccccc3s2)cc1	10µM*	-0.5%	0.447µM*	?	0.355µM*	0.536µM*
Brc1ccc(-c2nc3ccccc3s2)s1	14.1µM*	?	?	?	1.58µM*	1.07µM*
O=C(NC1CCCCC1)c1ccc(CSc2nc3ccncc3n2Cc2ccccc2)cc1	6.2%	nt	nt	nt	nt	?
COC(=O)c1ccccc1NC(=O)c1ccc2c(c1)CC(C)O2 (centres undefined)	nt	nt	27.8%	4.8%	2.24µM*	16.9µM*
O=C(Nc1cccc(O)c1)c1ccc(NC(=O)c2cccs2)cc1	nt	-14.5%	?	?	5.1%	15.1µM*
CC(=O)c1ccc(NC(=O)c2cccc(NC(=O)c3ccccc3)c2)cc1	nt	nt	15.6%	9.9%	29.3%	?
COc1ccccc1NC(=O)NNC(=O)CCN1CCOCC1	nt	0.5%	2.1%	0.1%	2.5%	-3.0%
OCCC1CN(Cc2ccc3cccc(F)c3n2)CCN1Cc1ccccc1 (centres undefined)	nt	nt	-1.4%	-2.3%	-1.1%	-0.4%
c1ccc(SCc2nc(-c3ccccn3)no2)cc1	11.2µM*	?	3.55µM*	18.4µM*	?	16.9µM*
CCOc1ccc(NC(=O)CN(c2ccc(OC)cc2)S(C)(=O)=O)cc1	-5.6%	?	?	16.4µM*	25.9%	21.3µM*
O=C(CN1CCCC1)Nc1ccccc1Cl	-7.6%	-0.1%	-1.7%	3.4%	3.1%	3.6%
O=C(O)Cn1cc(/C=N/Nc2ccc([N+](=O)[O-])cn2)c2ccccc21	nt	21.4%	2.1%	-0.1%	-3.4%	13.5µM*
Cc1ccc(-c2nn(-c3ccc(F)cc3)cc2C(=O)NCCCN2CCCC2=O)cc1	nt	10.2%	1.4%	-6.7%	2.9%	10.7µM*
CCCn1c2ccccc2c2cnn(CC(=O)Nc3cc(C)c(Cl)cc3OC)c(=O)c21	nt	nt	nt	nt	nt	-9.6%
CN(C)C(=O)OC1=C(c2ccccc2)Sc2ccccc2-n2cccc21	-16.4%	nt	nt	nt	nt	nt
CCOc1cccc(-c2cc(-c3n[nH]c(=S)n3CC)c3ccccc3n2)c1	-16.0%	-1.7%	8.4%	-9.7%	-6.4%	12µM*
Cc1ccc(NC(=O)CSc2ncccc2C(=O)Oc2cccc([N+](=O)[O-])c2)cc1Cl	11.2µM*	?	4.47µM*	23.1µM*	?	?
COc1cc(OC)c(NC(=O)c2cn(C3CCCC3)c(=O)c3c2c2ccccc2n3C)cc1Cl	-3.6%	nt	nt	nt	nt	3.5%
O=c1c2ccccc2nc2oc3ccccc3n12	nt	49.2%	1.58µM*	10.3µM*	1.58µM*	7.57µM*
Cc1cc(C)cc(NC(=O)CC(C)n2nc(C)cc2C)c1 (centres undefined)	nt	nt	nt	nt	nt	-6.8%
